# Results published in PubChem BioAssay (NCI).
# This is part of a sample that, as a whole, favours compounds with a hit. Of some 83,000 tested, about 20% had one in any assay.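 Cell lines were cultured in 96-well plates, exposed to a single compound concentration, and assessed for percent growth 48 hours later.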 Calls of active or inactive are those of the source.
# Tested on: HS 578T breast
# Experiment: NCI-60 one-dose screen, 48 h (100 = growth as untreated, 0 = no growth, -100 = all killed)
# Details: 10 µM unless noted
# Procedure: Growth inhibition of the HS 578T human tumor cell line is measured as a screen for anti-cancer activity. Cells are grown in 96 well plates and exposed to the test compound for 48 hours. Compounds are tested at a single concentration, which is 10^-5 M for most compounds. The reported endpoint is percent growth (GI% or GIPRCNT), where numbers from 0 - 100% represent growth inhibition, and numbers from -100% - 0 represent cell death. For example, a value of 40 represents 60% growth inhibition. A value of 0 means no net growth occurred over the course of the experiment. A value of -40 indicates 40% of cells at the beginning of the experiment died by the end of the experiment. A value of -100 means all cells are dead at the end of the experiment.
# NCI-60 Human Tumor Cell Lines Screen was performed using the standard one-dose NCI protocol, which is described in more detail at https://dtp.cancer.gov/discovery_development/nci-60/default.htm.
# Compounds with GIPRCNT values below 10 were considered active. Activity score was based on GIPRCNT using the following formula: […]
# Score is 0 for GIPRCNT values of 100 or above, 50 for GIPRCNT values of 0, and 100 for GIPRCNT values of -100.
row,Compound,growth
1,CC(=O)CCC(=O)OCc1cc(=O)c(O)co1,103% (inactive)
2,COC(=O)/C=C1\S/C(=N\NC(=O)c2cc3ccc2/C=C\c2ccc(cc2)/C=C\3)N(c2ccccc2)C1=O,77.9% (inactive)
3,COc1ccc(N2CCN(c3ccc(NC4=C(Cl)C(=O)c5ncccc5C4=O)cc3)CC2)cc1,36.3% (inactive)
4,O=C(O)c1ccc2c(c1)C(=O)N(Cc1ccccc1)C2=O,99.7% (inactive)
5,NC(=NCCCOc1ccc(F)cc1)Nc1ccc(Cl)cc1,81.9% (inactive)
6,COc1ccc(C/C(=C(\C)c2ccc(OCCN3CCCC3)cc2)c2ccc(OCCN3CCCC3)cc2)cc1,66.7% (inactive)
7,N#Cc1cccc(-c2ccc3c(c2)NC(=O)/C3=C\c2ccc[nH]2)c1,92.1% (inactive)
8,COc1ccc2nc(-c3ccc(-c4noc(-c5cc(OC)c(OC)c(OC)c5)n4)cc3)[nH]c2c1,72.6% (inactive)
9,C/C(=N\Nc1cc(C)nc2ccc(Br)cc12)c1ccc([N+](=O)[O-])cc1,96.8% (inactive)
10,CCOC(=O)[C@@H](C)C[C@H](Cc1ccccc1)NC(=O)c1csc([C@@H](C[C@H](C(C)C)N(C)C(=O)[C@@H](NC(=O)[C@H]2C[C@H](O[Si](C)(C)C(C)(C)C)CCN2C)C(C)C)OC(C)=O)n1,-17.7% [9.25 µM] (active)
11,COc1ccccc1/C=C1\Oc2cc(OCCN3CCCC3)ccc2C1=O,80.6% (inactive)
12,CC(C)N1C(=O)/C(=C2\SC(=S)N(C(C)C)C2=O)SC1=S,91.4% (inactive)
13,COc1cc2c(=O)n(CCN)c3c4cc5c(cc4ccc3c2cc1OC)OCO5,25.8% (inactive)
14,NS(=O)(=O)c1ccc(CCn2c(SCC(=O)c3ccc(Cl)cc3)nc3ccccc3c2=O)cc1,101% (inactive)
15,CCN(CC)CCCC(C)Nc1cc(O)cc2cccnc12 (stereo not given),73.9% (inactive)
16,Cc1nn(-c2ccccc2)c(Cl)c1/C=N\N=c1/sc2ccccc2n1C,104% (inactive)
17,COc1ccc(/C=C(\C#N)n2nc3cccc(F)c3n2)cc1,104% (inactive)
18,C[C@H](c1nc2ccc(N)cc2[nH]1)[C@H]1CC[C@H]2[C@@H]3CCC4=CC(=O)CC[C@]4(C)[C@H]3CC[C@]12C,87.3% (inactive)
19,O=C1Nc2cc(-c3cccc(O)c3)ccc2/C1=C/c1ccc[nH]1,-4.18% (active)
20,O=[N+]([O-])CC(c1ccccc1F)c1c[nH]c2ccccc12 (stereo not given),77.2% (inactive)

row,Compound,growth
1,CN1C(N2CCN(S(=O)(=O)c3ccccc3)CC2)=NS(=O)(=O)c2ccccc21,82.5% (inactive)
2,COC(=O)C(CC=O)C(=O)C(=O)Nc1cccc(C(F)(F)F)c1 (stereo not given),90.6% (inactive)
3,CCOC(=O)CCN(CC(C)C)C(=S)Nc1ccccc1,117% (inactive)
4,O=C(CCN1CCCC1)Nc1ccc2c(Nc3ccc(Br)cc3)c3ccccc3nc2c1,58.6% (inactive)
5,O=C(CCN1CCCC1)Nc1ccc2c(NCCCCc3ccccc3)c3ccccc3nc2c1,-9.34% (active)
6,CN1CCC(=C(c2ccccc2)c2ccccc2)C(c2ccccc2)C1 (stereo not given),103% (inactive)
7,CC1(C)NCCC[C@]2(C)[C@H]3CC(=O)[C@H]4[C@@H]5C[C@](C)(CO)CC[C@]5(C)CC[C@@]4(C)[C@]3(C)CC[C@@H]12,99.4% (inactive)
8,O=S(=O)(Nc1ccc(-n2cnc3cc(-c4ccc(O)cc4)ccc32)cc1)c1ccccc1,97.3% (inactive)
9,CNC(=O)c1cccc(Cn2nc(C)c(NC(=O)c3ccc(COc4ccc(C(F)(F)F)cc4C)cc3)c2C)c1,84.9% (inactive)
10,Nc1nc(Nc2ccccc2SSc2ccccc2Nc2nc(N)nc(-c3ccc(C(F)(F)F)cc3)n2)nc(-c2ccc(C(F)(F)F)cc2)n1,78.7% (inactive)
11,O=S(=O)(NCCNc1nccc(-c2c(-c3cccc(F)c3)nc3sccn23)n1)c1ccc(Br)cc1,63.6% (inactive)
12,O=S(=O)(NCCCNc1nccc(-c2c(-c3cccc(F)c3)nc3sccn23)n1)c1cccc2ccccc12,55.9% (inactive)
13,N#Cc1c(-c2ccccc2)nc2c(c(-c3ccccc3)nn2-c2ccccc2)c1-c1ccc(O)cc1,15.9% (inactive)
14,CCN(CC)c1ccc(/C=N/NC(=O)CSc2nc3ccccc3c(=O)n2Cc2ccc(S(N)(=O)=O)cc2)c(O)c1,63% (inactive)
15,C/C(=N\NC(=O)CSc1nc2ccccc2c(=O)n1Cc1ccc(S(N)(=O)=O)cc1)c1ccc(F)cc1,102% (inactive)
16,COc1ccc(C(=O)c2cc(C)c(OC)c(C)c2)c(OC)c1N(C(=O)CCl)C(=O)CCl,23% (inactive)
17,COc1cc2c(c(OC)c1OC)-c1ccc(NNC(=S)N(Cc3cccc(C[N+](Cc4cccc(CNC56CC7CC(CC(C7)C5)C6)c4)(Cc4cccc(CNC56CC7CC(CC(C7)C5)C6)c4)Cc4cccc(CN(C(=S)NNc5ccc6c(cc5=O)[C@@H](NC(C)=O)CCc5cc(OC)c(OC)c(OC)c5-6)C56CC7CC(CC(C7)C5)C6)c4)c3)C34CC5CC(CC(C5)C3)C4)c(=O)cc1[C@@H](NC(C)=O)CC2 (stereo not given in full),7.62% (active)
18,O=C(CNCCN1CCOCC1)N1c2cccc3cccc(c23)N(C(=O)CNCCN2CCOCC2)C1c1cn(-c2ccccc2)nc1-c1cccc([N+](=O)[O-])c1,69.1% (inactive)
19,O=c1ccc(-c2nc(N3CCOCC3)c3ccccc3n2)c[nH]1,62.5% (inactive)
20,CCCCCCNC(=O)Nc1ccc2cc3ccc(NC(=O)NCCCCCC)cc3nc2c1,-53.7% (active)
